{"source": "PubChem BioAssay (EPA / NIEHS)", "key": {"[1]": {"target": "Norway rat Vesicular Monoamine Transporter (VMAT2), neurotransmitter transporter, Slc18a2 (gene 25549) (UniProt Q01827)", "sequence (Q01827 whole entry, looked up)": "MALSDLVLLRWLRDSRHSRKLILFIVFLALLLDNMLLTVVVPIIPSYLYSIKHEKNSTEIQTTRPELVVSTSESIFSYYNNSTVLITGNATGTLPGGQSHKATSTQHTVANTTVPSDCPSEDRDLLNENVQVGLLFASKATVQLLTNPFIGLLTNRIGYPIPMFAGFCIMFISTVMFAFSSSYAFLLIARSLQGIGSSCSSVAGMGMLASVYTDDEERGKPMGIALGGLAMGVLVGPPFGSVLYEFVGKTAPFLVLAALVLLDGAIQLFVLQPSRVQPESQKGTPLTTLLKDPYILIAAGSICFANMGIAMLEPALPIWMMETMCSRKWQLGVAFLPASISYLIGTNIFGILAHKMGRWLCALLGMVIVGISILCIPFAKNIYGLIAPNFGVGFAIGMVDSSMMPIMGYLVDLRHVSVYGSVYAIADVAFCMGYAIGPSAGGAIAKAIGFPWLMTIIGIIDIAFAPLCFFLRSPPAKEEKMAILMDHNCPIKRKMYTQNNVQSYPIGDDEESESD", "assay": "NVS_TR_rVMAT2: NovaScreen (NVS) Transporter Assay for Norway rat Vesicular Monoamine Transporter (VMAT2), neurotransmitter transporter (AID 2283376);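 note: actives lower the bound radioligand signal below the DMSO level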", "how_it_was_run": "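Radioligand displacement binding on rat forebrain tissue preparation, filter-based scintillation read-out 1 hour after dosing. Primary screen in duplicate at 25 uM, then concentration series for actives; loss of signal versus DMSO.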"}, "[2]": {"assay": "TOX21_p53_BLA_p2_viability: Viability Assessment in the Tox21 HCT-116 p53 Agonism Beta-lactamase Assay, Phase 2 (AID 2283591);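 note: compound exposure lasted 16 h at 37 °C; actives lower the ATP signal meaning cytotoxicity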", "how_it_was_run": "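HCT116 p53-bla cells, 4000/well, dosed after 5 h plating (217-fold dilution of DMSO stocks) and incubated 16 h at 37C. Viability taken as cellular ATP by CellTiter-Glo luminescence after 30 min RT; signal loss marks cytotoxicity.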"}, "[3]": {"target": "Cellular tumor antigen p53 (Homo sapiens) (UniProt P04637)", "sequence (P04637 whole entry, looked up)": "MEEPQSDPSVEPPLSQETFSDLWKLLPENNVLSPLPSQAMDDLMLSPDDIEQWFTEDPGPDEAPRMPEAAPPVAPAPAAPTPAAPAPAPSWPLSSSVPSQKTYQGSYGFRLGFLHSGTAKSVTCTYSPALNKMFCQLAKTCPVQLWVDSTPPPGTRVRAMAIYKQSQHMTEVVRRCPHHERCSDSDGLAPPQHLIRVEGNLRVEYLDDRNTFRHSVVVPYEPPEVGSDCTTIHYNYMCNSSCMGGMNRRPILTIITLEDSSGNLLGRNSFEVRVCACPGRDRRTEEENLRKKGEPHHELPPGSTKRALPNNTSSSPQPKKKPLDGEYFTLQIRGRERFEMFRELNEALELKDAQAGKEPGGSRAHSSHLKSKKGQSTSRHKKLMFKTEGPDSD", "assay": "TOX21_p53_BLA_p2_ratio: Tox21 HCT-116 p53 Agonism Beta-lactamase Assay, Ratio, Phase 2 (AID 2283592)", "how_it_was_run": "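HCT116 p53-bla; 4000 cells/well; 5 h pre-incubation; cpd in DMSO, 217-fold dilution; 16 h 37C/5% CO2; CCF4-AM 2 h RT; Ex 405, Em 460/530 ratio; DMSO = baseline; positive fitting direction.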"}, "[4]": {"target": "Cellular tumor antigen p53 (Homo sapiens) (UniProt P04637)", "assay": "TOX21_p53_BLA_p3_ratio: Tox21 HCT-116 p53 Agonism Beta-lactamase Assay, Ratio, Phase 3 (AID 2283596)", "how_it_was_run": "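HCT116 p53-bla cells (4000/well) given compound in DMSO (217-fold dilution) after 5 h, incubated 16 h at 37C. CCF4-AM substrate 2 h at room temperature; 460/530 nm emission ratio, gain fitted against DMSO.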"}, "[5]": {"assay": "TOX21_p53_BLA_p4_viability: Viability Assessment in the Tox21 HCT-116 p53 Agonism Beta-lactamase Assay, Phase 4 (AID 2283597);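 note: hits lower the luminescence signal meaning cytotoxicity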", "how_it_was_run": "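Cells plated, 5 h pre-incubation; DMSO compounds pinned (217-fold dilution); 16 h, 37C/5% CO2; CCF4-AM 2 h RT; CellTiter-Glo 30 min RT; luminescence read.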"}, "[6]": {"target": "Cellular tumor antigen p53 (Homo sapiens) (UniProt P04637)", "assay": "TOX21_p53_BLA_p5_ratio: Tox21 HCT-116 p53 Agonism Beta-lactamase Assay, Ratio, Phase 5 (AID 2283599)", "how_it_was_run": "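HCT-116 p53-bla cells (4000/well) plated 5 h, dosed with compound (217-fold DMSO dilution) for 16 h at 37 C; CCF4-AM substrate 2 h at room temperature. Activity is the 460/530 nm emission ratio (405 nm excitation), fitted in gain-of-signal direction versus DMSO.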"}, "[7]": {"assay": "TOX21_p53_BLA_p5_viability: Viability Assessment in the Tox21 HCT-116 p53 Agonism Beta-lactamase Assay, Phase 5 (AID 2283600)", "how_it_was_run": "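4000 cells/well; 5 h pre-incubation; DMSO compounds pin-transferred, 217-fold dilution; 16 h, 37C/5% CO2; CCF4-AM 2 h RT; CellTiter-Glo 30 min RT; luminescence.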"}, "[8]": {"target": "Cellular tumor antigen p53 (Homo sapiens) (UniProt P04637)", "assay": "TOX21_p53_BLA_p4_ratio: Tox21 HCT-116 p53 Agonism Beta-lactamase Assay, Ratio, Phase 4 (AID 2283601)", "how_it_was_run": "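HCT-116 p53 beta-lactamase reporter cells (4000/well) preincubated 5 h, then compound (217-fold dilution of DMSO stock) for 16 h at 37C. CCF4-AM substrate added 2 h at room temperature; 460/530 nm emission ratio fitted upward versus DMSO.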"}, "[9]": {"assay": "TOX21_p53_BLA_p3_viability: Viability Assessment in the Tox21 HCT-116 p53 Agonism Beta-lactamase Assay, Phase 3 (AID 2283593);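 note: cells exposed to compound for 16 h before reading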", "how_it_was_run": "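HCT116 cells, 4000/well, dosed 5 h after plating by pin transfer (217-fold dilution from DMSO stock) and incubated 16 h at 37C, 5% CO2. Viability read as ATP luminescence with CellTiter-Glo after 30 min at room temperature.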"}}, "note": "“And” between values parts separate entries of the source, which are not always exact repeats. Equal values may be shown once. Inconclusive results are not listed. A structure can be active in one record and inactive in another. The source made the active and inactive calls. Rule for the calls: active = hit-call score of the fitted dose curve at least 0.9, where 1 is the maximum; inconclusive = response in the unintended direction; inactive = score below 0.9.", "data": [{"smiles": "CCOC(=O)C=Cc1ccccc1", "values": [{"measurement": "outcome", "setting": "[1]", "value": "inactive"}]}, {"smiles": "Nc1ccc([As](=O)(O)O)cc1", "values": [{"measurement": "outcome", "setting": "[2]", "value": "inactive"}, {"measurement": "AC50", "setting": "[3]", "value": "35.1 µM (active)"}, {"measurement": "outcome", "setting": "[3]", "value": "inactive"}, {"measurement": "outcome", "setting": "[4]", "value": "inactive"}, {"measurement": "outcome", "setting": "[5]", "value": "inactive"}, {"measurement": "outcome", "setting": "[6]", "value": "inactive"}, {"measurement": "outcome", "setting": "[7]", "value": "inactive"}, {"measurement": "AC50", "setting": "[8]", "value": "42.1 µM (active)"}, {"measurement": "outcome", "setting": "[8]", "value": "inactive"}]}, {"smiles": "CCCCCCCCCCCCCCn1cc[n+](C)c1", "values": [{"measurement": "AC50", "setting": "[2]", "value": "82.2 µM (active) and 60.1 µM (active)"}, {"measurement": "outcome", "setting": "[2]", "value": "inactive"}, {"measurement": "AC50", "setting": "[3]", "value": "6.74 µM (active) and 2.12 µM (active)"}, {"measurement": "outcome", "setting": "[3]", "value": "inactive"}, {"measurement": "AC50", "setting": "[9]", "value": "10.3 µM (active) and 77.3 µM (active)"}, {"measurement": "outcome", "setting": "[9]", "value": "inactive"}, {"measurement": "AC50", "setting": "[4]", "value": "14 µM (active) and 6.93 µM (active)"}, {"measurement": "outcome", "setting": "[4]", "value": "inactive"}, {"measurement": "AC50", "setting": "[5]", "value": "598 nM (active) and 40 µM (active)"}, {"measurement": "outcome", "setting": "[5]", "value": "inactive"}, {"measurement": "AC50", "setting": "[6]", "value": "49.6 µM (active) and 39.7 µM (active)"}, {"measurement": "AC50", "setting": "[7]", "value": "86.2 µM (active) and 46.2 µM (active)"}, {"measurement": "outcome", "setting": "[7]", "value": "inactive"}, {"measurement": "AC50", "setting": "[8]", "value": "63.9 µM (active) and 63.4 µM (active)"}, {"measurement": "outcome", "setting": "[8]", "value": "inactive"}]}, {"smiles": "CC1CCC(C(C)C)C(OC(=O)c2ccccc2N)C1", "note": "(centres undefined)", "values": [{"measurement": "AC50", "setting": "[2]", "value": "45.5 µM (active) and 38.5 µM (active)"}, {"measurement": "AC50", "setting": "[3]", "value": "76.3 µM (active)"}, {"measurement": "outcome", "setting": "[3]", "value": "inactive"}, {"measurement": "outcome", "setting": "[4]", "value": "inactive"}, {"measurement": "AC50", "setting": "[5]", "value": "45.5 µM (active) and 34.7 µM (active)"}, {"measurement": "AC50", "setting": "[6]", "value": "42.8 µM (active)"}, {"measurement": "AC50", "setting": "[7]", "value": "31.7 µM (active)"}, {"measurement": "outcome", "setting": "[7]", "value": "inactive"}, {"measurement": "outcome", "setting": "[8]", "value": "inactive"}]}]}
